PubChem BioAssay (NCI)
Compounds without any hit were thinned out: in the full panel of roughly 79,000, 15% have a hit. Rule as the data show it: active = growth inhibition above about 70%; inactive = the rest.

What was measured:
[1] = NCI Yeast Anticancer Drug Screen. Data for the rad50 strain (AID 155);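 also: 0% = growth of vehicle-only cultures of the same strain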; conditions: S. cerevisiae rad50 strain growth inhibition; at 50.0 µM; hits give high values
How it was run: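 DNA repair mutant yeast, compound exposure, growth read-out; inhibition is taken relative to vehicle.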

[2] = NCI Yeast Anticancer Drug Screen. Data for the mec2-1 strain (AID 157); conditions: S. cerevisiae mec2-1 strain, at 50.0 µM, hits give high values
How it was run: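 mec2-1 yeast strain, carrying an alteration in DNA damage repair or cell cycle control, was exposed to compounds; growth inhibition was measured relative to vehicle-treated controls.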

[3] = NCI Yeast Anticancer Drug Screen. Data for the sgs1 mgt1 strain (AID 161);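 also: 0% = growth of cultures given vehicle only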; conditions: S. cerevisiae sgs1 mgt1 strain, at 50.0 µM, hits give high values
How it was run: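 Growth of a repair-deficient yeast mutant was monitored after compound treatment and expressed as inhibition relative to vehicle-treated cultures.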

[4] = NCI Yeast Anticancer Drug Screen. Data for the cln2 rad14 strain (AID 165);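 also: 0% = growth equal to vehicle treated cultures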; conditions: S. cerevisiae cln2 rad14 strain, at 50.0 µM, hits give high values
How it was run: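 Yeast carrying cln2 and rad14 alterations (cell cycle control and DNA damage repair) were exposed to compounds. Growth inhibition was measured against vehicle-treated controls.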

[5] = NCI Yeast Anticancer Drug Screen. Data for the bub3 strain (AID 167); conditions: S. cerevisiae bub3 mutant strain, at 50.0 µM, hits give high values
How it was run: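 In this screen, a yeast mutant lacking normal mitotic checkpoint function is challenged with compound. Relative growth versus vehicle gives the inhibition value.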

[6] = NCI Yeast Anticancer Drug Screen. Data for the mlh1 rad18 strain (AID 175); conditions: S. cerevisiae mlh1 rad18 strain growth inhibition; at 50.0 µM; hits give high values
How it was run: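 Growth inhibition of the yeast strain was measured after compound exposure and expressed relative to vehicle-treated controls. The strain carries defined defects in DNA damage repair.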

Measured: growth inhibition

O=C(Nc1ccc([N+](=O)[O-])cc1)OC1CCS(=O)(=O)C1 (stereo unspecified)
inactive: [1] -0.2% | [2] 6.15% | [3] -3.65% | [4] 13.7% | [5] 8.6% | [6] -1.65%

O=c1ccocc1OC1OC(CO)C(O)C(O)C1O (stereo unspecified)
inactive: [1] -3.95% | [2] -26.4% | [3] -21.1% | [4] -1.35% | [5] -32.3% | [6] -23.1%

S=C(S)OC1CCCCC1.[Zn+2]
inactive: [1] -14.9% | [2] -15.8% | [3] -22.2% | [4] -50.9% | [5] -24.8% | [6] -12.2%

COc1cc(CC(=O)O)c(Br)cc1C
inactive: [1] 5.95% | [2] 20.9% | [3] 4.15% | [4] 0.05% | [5] -0.85% | [6] -2.65%

COc1ccc(CCNC(=O)CCc2ccccc2CO)cc1OC
inactive: [1] 15.8% | [2] 13.9% | [3] -36.9% | [4] -5.9% | [5] -39.2% | [6] -5.9%

NC(N)=NS(=O)(=O)c1ccc(NC(=O)c2cccc3c(N)c4ccccc4nc23)cc1
inactive: [1] 5.35% | [2] 5.95% | [3] -0.2% | [4] 8.65% | [5] -9% | [6] -10.2%

CCN1CCCC(SC(=O)C(O)(c2ccccc2)c2ccccc2)C1 (stereo unspecified)
inactive: [1] -16.6% | [2] -5.75% | [3] -22.1% | [4] -15.2% | [5] -4.15% | [6] 0.15%

O=C1C2C3C=CC(C3)C2C(=O)N1c1ncc([N+](=O)[O-])s1 (stereo unspecified)
inactive: [1] 17.8% | [2] -6.85% | [3] 26.9% | [4] -57.9% | [5] -14.2% | [6] 12.3%

CCN(CC)CCCC(C)NC(=O)c1ccc2c(c1)C(=O)c1ccccc1C2=O (stereo unspecified)
inactive: [1] 6% | [2] 19.1% | [3] 16.9% | [4] 36.4% | [5] -17.7% | [6] -33.9%

COC(=O)n1oc2c(Br)cc(Br)cc2c1=O
inactive: [1] -4.15% | [2] -10.4% | [3] 1.45% | [4] -6.85% | [5] -0.2% | [6] 0.8%

CCOC(=O)c1cnc2cc3c(cc2c1Nc1cccc(C(F)(F)F)c1)OCO3
inactive: [1] 5.95% | [2] -8.85% | [3] -9.5% | [4] -6.45% | [5] -2.75% | [6] -11.6%

CCc1cccc(C(C)C)c1NC(=O)C(=O)C1C(=O)Nc2ccccc2S1=O (stereo unspecified)
inactive: [1] -3.95% | [2] -13.6% | [3] -16.9% | [4] -11.2% | [5] 2.4% | [6] -29.1%

O=C(O)CSc1nc2cc(Cl)c(Cl)cc2[nH]1
inactive: [1] -9.75% | [2] -6.75% | [3] 1.35% | [4] -10.4% | [5] 13.1% | [6] -7.55%

Cc1cnc2[nH]c(-c3cccc4ccccc34)cc(=O)c2c1
inactive: [1] 13.2% | [2] 7% | [3] 16.1% | [4] -6.6% | [5] 14.9% | [6] -21.6%

CCOC(=O)C(F)(F)C(F)(F)C(F)(F)F
inactive: [1] 5.45% | [2] -16.4% | [3] 9.1% | [4] 10.9% | [5] -5.55% | [6] 11.8%

CC(=O)OCc1cc(=O)n2c([nH]c3ccccc32)c1C#N
inactive: [1] 11.1% | [2] 10.6% | [3] -24.6% | [4] -15.5% | [5] -26.3% | [6] -2.6%

NC(=O)c1cc[cH-]c1.[Fe+2].c1cc[cH-]c1
inactive: [1] -10.1% | [2] 9% | [3] -4.75% | [4] -2.05% | [5] 5.35% | [6] 12.9%

O=C1NC(=O)C(c2ccc(O)cc2)N1 (stereo unspecified)
inactive: [1] -21.1% | [2] -14.8% | [3] -4.6% | [4] -30.9% | [5] 0.2% | [6] -10.2%

CC(C)CCCC(C)C1CCC2C3CC=C4CC(OC(=O)Nc5ccc(S(=O)(=O)N6CCCCC6)cc5)CCC4(C)C3CCC12C (stereo unspecified)
inactive: [1] 2.3% | [2] 2.45% | [3] 1.65% | [4] -5.8% | [5] -3.75% | [6] 6.45%

CCC/C=C(/C=N/Nc1ccc([N+](=O)[O-])cc1[N+](=O)[O-])CC
inactive: [1] 16.4% | [2] -10.7% | [3] -7.8% | [4] 32.6% | [5] 0.75% | [6] 4.05%

O=C(COc1ccc(Cl)cc1)Nc1ccc(I)cc1
inactive: [1] 0.05% | [2] -4.85% | [3] 0.6% | [4] -5.15% | [5] -1.45% | [6] 6.45%

COc1ccc(/C=C2\CCCC(C(NO)c3ccc(OC)cc3)C2=NO)cc1 (stereo unspecified)
inactive: [1] 13.6% | [2] -33.4% | [3] 26.8% | [4] 1.15% | [5] 22.8% | [6] 18.2%

CC(=O)N1Cc2c(cc(C)[nH]c2=O)C1=O
inactive: [1] 9% | [2] 10.5% | [3] 6.45% | [4] 10.7% | [5] 1.05% | [6] 7.65%

COC(=O)C1OC(n2ccc(=O)[nH]c2=O)C(OC(C)=O)C(OC(C)=O)C1OC(C)=O (stereo unspecified)
inactive: [1] 2.2% | [2] -3.4% | [3] -1.3% | [4] -9.55% | [5] 1.45% | [6] 6.6%

c1ccc(-c2cnc(-c3ccccc3)cn2)cc1
inactive: [1] 1.3% | [2] 10.6% | [3] -6.15% | [4] 41.6% | [5] 6.75% | [6] -15.4%

CC(C)(C)OC(=O)C1=C2C=C(O)C=CC2(C)N(Cc2ccccc2)C1=N (stereo unspecified)
inactive: [1] -23.9% | [2] -55.5% | [3] -36% | [4] -36.2% | [5] -24.6% | [6] -50.2%

CNc1ccc([N+](=O)[O-])cc1C(=O)OC
inactive: [1] 8% | [2] -6.1% | [3] -8.55% | [4] -46.2% | [5] -22.9% | [6] 22.9%

CCCCCCSc1nc2c([nH]1)c(=O)n(C)c(=S)n2C
inactive: [1] 2.5% | [2] -3.1% | [3] 1.35% | [4] 1.5% | [5] 13.9% | [6] 19.1%

COC(=O)CC1(C(=O)OC)Oc2ccc(Br)cc2C(=O)N1c1cccc(Cl)c1Cl (stereo unspecified)
inactive: [1] 52.4% | [2] 13.8% | [3] 46.5% | [4] 40.6% | [5] 52.9% | [6] 54.1%

CCc1nc(Nc2cccc(C)c2)c2cnn(-c3ccccc3)c2n1
inactive: [1] -0.85% | [2] -15.6% | [3] -2.3% | [4] -22.5% | [5] -3.05% | [6] -13.8%

Cc1cc2c(cc1C)OC(=O)CC2
inactive: [1] 14.3% | [2] 6.15% | [3] -1.2% | [4] -11.9% | [5] 7.45% | [6] 3.65%

O=C(O)c1cc(=O)[nH]c2ccccc12
inactive: [1] -10.1% | [2] -5.7% | [3] 8% | [4] -0.95% | [5] 1.7% | [6] 14.9%

CC(=O)Nc1ccc(S(=O)(=O)N=S(C)C)cc1
inactive: [1] -10.8% | [2] -9.05% | [3] -24.9% | [4] -21.6% | [5] -40% | [6] 13.8%

COC(=O)Cc1[nH]c(C(=O)OC)c(C)c1C(=O)OC
inactive: [1] -6.7% | [2] -7.45% | [3] -3.15% | [4] -21.1% | [5] -6.95% | [6] -2.2%

COc1cccc(/C(CC(O)(C(F)(F)F)C(F)(F)F)=N\N(C)C)c1
inactive: [1] -30.6% | [2] -9.9% | [3] -8.7% | [4] -38.2% | [5] 1.5% | [6] -25.2%

CCc1cc(O)c([N+](=O)[O-])cc1[N+](=O)[O-]
inactive: [1] -15.7% | [2] -3.95% | [3] 21.1% | [4] -34.8% | [5] -17.2% | [6] -7.95%

C=CCC(C)C(=O)NNC(=O)C(C)CC=C (stereo unspecified)
inactive: [1] -11.8% | [2] -9.15% | [3] -1.85% | [4] -13.3% | [5] -12.2% | [6] 11.8%

COc1ccc(N=Nc2c(C)nn(C(=O)c3ccncc3)c2C)cc1
inactive: [1] -21.9% | [2] -3.75% | [3] 13.4% | [4] -1.2% | [5] 11.4% | [6] -10.1%

COC(=O)C(=O)/C(=C\N1C(=O)CC(=O)NC1=S)C(=O)c1ccc([N+](=O)[O-])cc1
inactive: [1] 17.9% | [2] -0.4% | [3] 9.6% | [4] 1.5% | [5] -5.25% | [6] 6%

SC1c2ccccc2-c2ccccc21
inactive: [1] 30.1% | [2] 2.75% | [3] 7.5% | [4] 7.25% | [5] -30.2% | [6] 1.7%

CCN(CC)CCNc1ccccc1
inactive: [1] -0.45% | [2] -13% | [3] -8.55% | [4] -48.4% | [5] -4.9% | [6] 14.7%
